Experimental data as given in PubChem BioAssay AID1347076 (National Center for Advancing Translational Sciences (NCATS), 2019).
In all, about 400,000 compounds went through this assay and about 13,000 (3.2%) were called active. Another 18% or so got no clear call; they are omitted. Calls follow the shape of the dose curve; as a rule, active = well fitted cell-killing curve with a large enough effect; inconclusive = small, poorly fitted or top-dose-only effect, or effect the other way; inactive = flat fitted curve, though single readings scatter. This excerpt belongs to a sample that is enriched for actives.

Assay: qHTS assay for MDR1-selective chemotherapeutics: Primary screen using the drug-selected MDR subline cells KB-V1; also: nearly all actives have a fitted effect of over 60% in size
Settings: KB-V1 MDR cells viability, CellTiter-Glo, 72 h; series mostly up to 46.1 µM; activity change, negative = cytotoxicity: at the top concentration
How it was run: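 Compound-treated KB-V1 multidrug-resistant cells, 72 h, 37 degrees C; viability by CellTiter-Glo. Fitted qHTS curves give the values.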
% is scaled to controls: 0 for no effect and ±100 for the full control effect; potency is read from the fitted curve at half-maximal effect.

Structure (SMILES) | activity change, negative = cytotoxicity | Potency
COC(=O)c1ccccc1N=NNc1ccc([N+](=O)[O-])cc1 | 8.27% (inactive) | 
O=C(OCc1cc2ccccc2[nH]c1=O)c1cccnc1 | -6.92% (inactive) | 
COc1ccc(C(=O)Nc2ncc3c(n2)-c2ccccc2CC3)cc1 |  | 13 µM (active)
CC(=O)Nc1nonc1-c1nc2ccccc2n1Cc1ccccn1 | -6.93% (inactive) | 
CC(C)Oc1ccc(CN2CCC2(C)C(=O)NCc2ccc(C(F)(F)F)cc2)cc1 (stereo not given) | -8.92% (inactive) | 
CCOc1ccc(S(=O)(=O)N(CC(=O)O)c2ccccc2)cc1 | 10.4% (inactive) | 
O=C(Nc1cccc(S(=O)(=O)N2CCCCC2)c1)c1cncc(Br)c1 | -2.51% (inactive) | 
CC(=O)Nc1cc(-c2ccc(N3CCN(C)CC3)cc2)cn2c(-c3cccc(C(=O)N(C)C)c3)cnc12 | 6.38% (inactive) | 
CCNC(=O)C1(C)CCN(C(=O)c2ccccc2)C1 (stereo not given) | 1.66% (inactive) | 
COc1ccnc2c1c(=O)n(Cc1cccc(F)c1)c(=O)n2C | -0.196% (inactive) | 
Cc1cccc(C(=O)NCC(=O)OCC(=O)N2CC3(C)CC2CC(C)(C)C3)c1 (stereo not given) | -5.3% (inactive) | 
Cc1cccc(-c2nnc(SC(C)C(=O)Nc3ccccc3)n2C)c1 (stereo not given) | 0% (inactive) | 
CCOc1ccc(Nc2nc3c(S(=O)(=O)c4cccc(Cl)c4)nnn3c3ccsc23)cc1 | 1.29% (inactive) | 
CCOCCn1ccc2c(OCC(=O)NCc3ccc(C)cc3)cccc2c1=O | -4.93% (inactive) | 
O=C(CN1CCCCCC1)Nc1ccc(S(=O)(=O)N2CCCCC2)cc1 | -21.5% (inactive) | 
O=C(NC1CCCCCC1)c1cccnc1Sc1ccc(Cl)cc1 | 2.94% (inactive) | 
Oc1c(C(c2ccccn2)N2CCOCC2)ccc2cccnc12 (stereo not given) | -27.6% (inactive) | 
COC(=O)C1=C(C)NC(=O)CC1c1ccccc1OC (stereo not given) | -1.64% (inactive) | 
O=C(NCC1COc2ccccc2O1)C1(c2ccccc2)CCCC1 (stereo not given) | 0% (inactive) | 
C/C(=N\NC(=O)CSc1nc2ccccc2c(=O)n1-c1ccccc1C)c1cccs1 |  | 2.31 µM (active)
CCN(CCCNC(=O)Cn1ncc2c3ccccc3n(C)c2c1=O)Cc1ccccc1 | 10.1% (inactive) | 
COc1ccc(Cl)cc1C(=O)Nc1ccc(N(C)C(C)=O)cc1 |  | 16.4 µM (active)
Cc1ccc(-c2nc3ccccc3[nH]2)cc1N |  | 10.3 µM (active)
CC1=C(C(=O)NC2CC(C)(C)Cc3c2cnn3-c2ccc(C)cc2)OCCO1 (stereo not given) | -14.9% (inactive) | 
COC(=O)c1scc(-c2ccc(C)cc2)c1S(=O)(=O)Nc1cc(Cl)c(OC)cc1OC | -3.69% (inactive) | 

Structure (SMILES) | activity change, negative = cytotoxicity | Potency
O=C(NCCCN1CCOCC1)c1ccc(N2CCCC2)c([N+](=O)[O-])c1 | -11.8% (inactive) | 
COc1ccc(-c2cc(NC(C)=O)c3ncc(-c4cc(OC)c(OC)c(OC)c4)n3c2)cn1 |  | 13 µM (active)
CCc1nc2ccc(C(=O)N(C)CCN(C)C)cn2c1N(CC)CCOC |  | inactive
O=c1c2c(nc3n1CCCCC3)sc1c(O)cccc12 | -5.57% (inactive) | 
N#CC1=C(SCc2ccc(C#N)cc2)N=C(N)C(c2nc(-c3ccccc3)cs2)C12CCCCC2 (stereo not given) | -3.05% (inactive) | 
C[C@H](CO)N1C[C@H](C)[C@@H](CN(C)S(=O)(=O)c2ccc(Oc3ccccc3)cc2)OCc2cn(nn2)CCCC1=O | 9.08% (inactive) | 
CCc1ccc(NC(=O)c2ccc(Cn3cc([N+](=O)[O-])cn3)cc2)cc1 |  | 4.61 µM (active)
C[C@@H]1CN([C@@H](C)CO)S(=O)(=O)c2ccc(C#Cc3cccc(F)c3)cc2O[C@H]1CN(C)S(=O)(=O)c1cn(C)cn1 | 9.43% (inactive) | 
CNC(=O)C[C@H]1C(=O)N(c2ccc(OC)cc2)C[C@@H]1Cc1ccccc1 | -17.1% (inactive) | 
FC(F)(F)c1cccc(Nc2ncnc3ccccc23)c1 |  | 18.4 µM (active)
CC(C)Sc1oc(-c2cccs2)nc1S(=O)(=O)c1ccc(Cl)cc1 | -19.7% (inactive) | 
O=C(Nc1ccccc1)c1ccccc1Br | 4.37% (inactive) | 
Cc1cc(Cl)ccc1-c1nc(NCCN(C)C)nc2ccsc12 | 1.27% (inactive) | 
CC(C)c1ccc(NC(=O)c2ccc(Cn3nc(N4CCN(c5ccccc5)CC4)ccc3=O)o2)cc1 |  | inactive
COc1cc(C(=O)Nn2c(CC(C)C)nc3ccccc3c2=O)cc(OC)c1OC | -5.04% (inactive) | 
CC1(C)CC(=O)C=C(c2ccccc2CO)C1=O | 0% (inactive) | 
O=C(CCC1CCCC1)N=C1SC2CS(=O)(=O)CC2N1Cc1ccccc1 (stereo not given) | 2.21% (inactive) | 
O=C(CN1C(=O)NC2(CCc3ccccc32)C1=O)NC1CCCCC1 (stereo not given) | 0.553% (inactive) | 
O=C(CC[C@H]1O[C@@H](n2ccc(=O)[nH]c2=O)[C@H](O)[C@@H]1O)N[C@H](Cc1ccccc1)C(=O)NCCCN1CCCC1=O | 0% (inactive) | 
O=C(c1ccc(N2CCOCC2)c([N+](=O)[O-])c1)N1CCN(c2ccccc2F)CC1 | -21.3% (inactive) | 
COc1ccccc1NC(=O)CSc1nnc(CNC(=O)c2ccccc2F)o1 | 0% (inactive) | 
Cc1ccccc1Nc1nnc(SCC(=O)c2cc3ccccc3o2)s1 | 0% (inactive) | 
O=C1NC[C@H](CCCCN2C[C@H](Cc3ccccc3)N(Cc3ccccc3)C(=O)C2=O)N(CCc2ccc(O)cc2)C1=O | 1.62% (inactive) | 
O=C(NC1CCCCC1)C(c1cc2ccccc2o1)n1c(=O)c(-c2ccco2)nc2ccccc21 (stereo not given) | 0.699% (inactive) | 
CCCCCCCCN1C(=O)[C@H](CC(=O)NCC23CC4CC(CC(C4)C2)C3)C[C@@]2(C(=O)OC)CCCCC=C12 | -1.91% (inactive) | 

Structure (SMILES) | activity change, negative = cytotoxicity | Potency
COCCNc1nc(Nc2ccccc2Cl)c2sc(-c3ccccc3)cc2n1 | 1.9% (inactive) | 
CC1=C(C(=O)N2CCOCC2)CC(CC(=O)NCc2cccs2)C(=O)N1CCCN1CCCC1=O (stereo not given) | -2.21% (inactive) | 
COCCN(CCOC)S(=O)(=O)c1ccc(/C(O)=C(\C#N)c2nc3ccccc3[nH]2)cc1 | -17.6% (inactive) | 
COc1ccc(Br)cc1C(=O)NC(=S)Nc1cc(-c2nc3ccccc3[nH]2)ccc1C | -18.6% (inactive) | 
CSCC(NS(=O)(=O)c1ccc(C)cc1)C(=O)O (stereo not given) | 0.292% (inactive) | 
COc1ccccc1N1CCN(C(=O)c2cc(=O)c3cc(C)ccc3o2)CC1 | -19.3% (inactive) | 
CCC(CC)C(=O)N1CCc2cc(OC)c(OC)cc2C1COc1ccc(F)cc1 (stereo not given) | -17% (inactive) | 
S=c1[nH]c(-c2cccs2)cn1-c1ccccc1 | -1.38% (inactive) | 
O=C(CSc1nnc(-c2ccco2)n1Cc1ccccc1)NC(=O)NCc1ccco1 |  | 20.6 µM (active)
Nc1cccc(-c2cncc(N3CCN(Cc4ccccn4)CC3)n2)c1 | 6.36% (inactive) | 
O=C(Nc1ncccc1O)c1ccc(S(=O)(=O)N2CCCC2)cc1 | -28.8% (inactive) | 
Oc1c(Br)cccc1/C=N/Nc1c(F)c(F)c(F)c(F)c1F |  | 25.9 µM (active)
CCN(CC)S(=O)(=O)c1cc(C(=O)Nc2ccccn2)ccc1C |  | 23.1 µM (active)
COc1ccc(S(=O)(=O)N2CCN(CC(=O)N3CCNC3=O)CC2)cc1OC | 0% (inactive) | 
COC(=O)[C@]12CCCCC=C1N(Cc1ccco1)C(=O)[C@H](CC(=O)NCCCCc1ccccc1)C2 | 16.2% (inactive) | 
CN(C)CCNC(=O)c1ccc(-c2cn3c(-c4ccc(Oc5ccccc5)cc4)cnc3cn2)cc1 | 0.255% (inactive) | 
COc1ccc(Cn2c(C)c(C)c(C#N)c2NC(=O)Nc2ccc(F)cc2)cc1 | 18% (inactive) | 
CCCCNC(=O)Cn1c(SCc2cccc(Cl)c2)nc2ccncc21 | 24.9% (inactive) | 
N=c1c2c3c(sc2nc2n1CCCCC2)CCCC3 | -2.3% (inactive) | 
O=C(CSc1nc2ccccc2c(=O)n1-c1ccc(F)cc1)NC1CC1 | -24.6% (inactive) | 
CCCCc1nc2ccccc2c(NC(=O)CN2CCN(C)CC2)c1CCC |  | 8.2 µM (active)
Cc1cccc(S(=O)(=O)N(C)C[C@@H]2OCc3cnnn3CCCC(=O)N([C@H](C)CO)C[C@@H]2C)c1 | 1.87% (inactive) | 
Cc1ccc(OCC(=O)Nc2ccccc2Sc2ccc(Cl)cc2)c([N+](=O)[O-])n1 |  | 9.2 µM (active)
CN(C(=O)CC(NC(=O)c1ccccc1)(c1ccccc1)c1ccccc1)c1ccccc1 |  | 10.3 µM (active)
CCCCc1ccc(S(=O)(=O)NC(=O)C2(C)CCN2C(=O)c2ccccc2)cc1 (stereo not given) | -1.95% (inactive) | 

Structure (SMILES) | activity change, negative = cytotoxicity | Potency
Cc1ccc(Cn2cc(CN3CC(N4CCN(C)CC4)CS3(=O)=O)nn2)cc1 (stereo not given) | -0.565% (inactive) | 
CCn1c(CNc2ccc(OC)cc2)nnc1SCC(=O)c1ccc(OC)cc1 | -1.67% (inactive) | 
COc1ccc(NC(=O)c2ccc3nc(CCc4ccccc4)oc3c2)c(OC)c1 | 8.05% (inactive) | 
CC1(C(=O)NS(=O)(=O)c2ccccc2)CCN1C(=O)c1ccccc1 (stereo not given) | -0.286% (inactive) | 
CC(=O)c1c(C)[nH]c(C(=O)COC(=O)c2cccs2)c1C | 0% (inactive) | 
CCOC(=O)C1(S(=O)(=O)c2ccccc2)CCN(Cc2ccccc2)CC1 |  | 16.4 µM (active)
CC1=C(C(=O)N2CCOCC2)CC(CC(=O)NCc2cccc3ccccc23)C(=O)N1CCC1=CCCCC1 (stereo not given) | -13.8% (inactive) | 
COc1ccc(-n2c(-c3ccc(Cl)cc3)n[nH]c2=S)c(OC)c1 | 4.94% (inactive) | 
Cc1ccc(C(=O)NC(C)C(c2cccs2)N2CCOCC2)cc1C (stereo not given) | -8.87% (inactive) | 
COC(=O)c1cc(NC(=O)c2ccco2)ccc1N1CCOCC1 | -2.65% (inactive) | 
CC(C)c1cccc(C(C)C)c1Nc1cn[nH]c1 | 13.2% (inactive) | 
Cc1cc(C)cc(OCC(=O)NC(C)c2ccccc2)c1 (stereo not given) | -3.72% (inactive) | 
COCCCNc1ccn2nc(-c3ccc(CC(C)C)cc3)cc2n1 | -15% (inactive) | 
Cc1ccc(OCc2cc(C(=O)N(C)CCc3ccccc3)no2)cc1C | -18.2% (inactive) | 
O=[N+]([O-])c1cc(S(=O)(=O)N2CCCC2)ccc1NN=C1CCCC1 |  | 16.4 µM (active)
O=C1CCCC2=C1[C@@]1(CCC(c3ccccc3)C1)N=C(Nc1nc3ccccc3o1)N2 (stereo not given in full) | -23.4% (inactive) | 
CC1(Oc2ccccc2-c2ccno2)CCN(Cc2ccc(-c3ccccc3)o2)C1 (stereo not given) | 0% (inactive) | 
COc1cccc(NC(=O)CN(C)C(=O)/C=C/c2cc(OC)ccc2OC)c1 |  | 10.3 µM (active)
COc1cc(-c2c(-c3ccc4c(c3)OCO4)noc2C)ccc1F |  | 5.8 µM (active)
COc1ccc(C(=O)Nc2ccccc2C(=O)N2CCN(c3ccccc3)CC2)cc1 | 2.33% (inactive) | 
NC1=NC(=O)C(Cc2cccc(Cl)c2Cl)S1 (stereo not given) |  | 18.4 µM (active)
COc1ccc(CN2C(=O)CC(Cc3ccc(C)cc3)C2=O)cc1OC (stereo not given) |  | 18.4 µM (active)
CCCCN(C)S(=O)(=O)c1ccc(C(=O)Nc2sc3c(c2C(N)=O)CC(C)(C)NC3(C)C)cc1 | 0% (inactive) | 
O=C(Nc1ccc(OCCO)cc1)c1csc([C@H]2C[C@H](O)[C@@H](CO)O2)n1 | 4.16% (inactive) | 
COc1ccc(OC)c(NC(=O)CSC2=Nc3ccccc3C3=NC(CC(=O)NCCc4ccccc4)C(=O)N23)c1 (stereo not given) | 11% (inactive) | 
